We go through 43 sequences from PMC10726135, “HNF4α isoforms regulate the circadian balance between carbohydrate and lipid metabolism in the liver”.

Whole data set: some 18,000 sequences, median “log2 normalized intensity” near 0.36, cut for the highest 2% near 7.3. This excerpt belongs to a sample that is enriched for the highest values.

For this assay, the target named is T1, HNF4alpha8 (COS-7 nuclear extract) (Homo sapiens, UniProt P41235-5 1-452).
T1 sequence: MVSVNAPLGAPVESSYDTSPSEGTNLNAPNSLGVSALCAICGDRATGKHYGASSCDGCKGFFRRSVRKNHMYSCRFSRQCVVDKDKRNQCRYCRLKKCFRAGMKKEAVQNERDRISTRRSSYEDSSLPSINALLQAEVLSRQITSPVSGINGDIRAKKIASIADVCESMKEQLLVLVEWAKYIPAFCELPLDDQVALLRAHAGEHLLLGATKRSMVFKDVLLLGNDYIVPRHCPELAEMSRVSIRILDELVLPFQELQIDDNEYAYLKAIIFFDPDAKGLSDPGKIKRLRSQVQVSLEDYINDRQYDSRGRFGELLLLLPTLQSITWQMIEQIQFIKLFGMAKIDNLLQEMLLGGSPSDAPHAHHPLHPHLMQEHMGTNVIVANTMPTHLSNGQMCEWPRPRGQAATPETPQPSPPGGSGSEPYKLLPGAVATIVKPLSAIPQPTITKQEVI
In words: protein-binding microarray; COS-7 nuclear extract on double-stranded Agilent 4x180k PBM; binding buffer, salt, pH and temperature not given in the material; high values mean tight binding. The following applies: chain copies: 2; label: 3' end of strand 1 on the slide; dsDNA, one strand shown. In a few lines:
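COS-7 cells were transiently transfected by CaPO4 with an expression vector for a human HNF4α isoform, and nuclear extracts were prepared from them. The extracts were applied to a custom Agilent SurePrint G3 4x180k array of double-stranded ~60-nt oligonucleotides, with ~44,000 test sequences spotted in quadruplicate. An Agilent G2565CA scanner imaged bound HNF4α at 2-µm resolution. Binding signal is the background-corrected, normalized gProcessedSignal from Agilent software.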
In the case of “TTATGCAGACCTTTGCCCTTTGTTTACATAGCCTAGGGAGATTAGAGTATCGGTCGA”, the binding signal stood at 5.95 log2 normalized intensity.

Consider “AATGTGCCCTTTGACCTCTCTCTCCTAACTGCCTAGGGAGATTAGAGTATCGGTCGA”, for which the binding signal was 7.21 log2 normalized intensity.

In the case of “CCTTGATGTGTATTTGTAGCTTCAAACCAGGCCTAGGGAGATTAGAGTATCGGTCGA”, the binding signal amounted to 1.52 log2 normalized intensity.

For the sequence “TATGACCTTTGCTTTTCAAGATTTTACCTAGCCTAGGGAGATTAGAGTATCGGTCGA”, the binding signal was 2.72 log2 normalized intensity.

Consider “TTGGACTTTGACCTCCAAAATTATAAGTCAGCCTAGGGAGATTAGAGTATCGGTCGA”, for which the binding signal came out at 8.58 log2 normalized intensity.

With “AAAGACTTGCTCATTGATGAGTGACCTTTGGCCTAGGGAGATTAGAGTATCGGTCGA”, the binding signal came to 7 log2 normalized intensity.

For the sequence “CTGTCACACTTGCCCTTTGCCCTCACTGGTGCCTAGGGAGATTAGAGTATCGGTCGA”, the binding signal amounted to 7.78 log2 normalized intensity.

For “TGGACCATTGCTGACCTTGCCTCTGTGCTCGCCTAGGGAGATTAGAGTATCGGTCGA”, the binding signal was determined as 1.8 log2 normalized intensity.

For the sequence “TGAGACATGAATCCATCCCACCTCACTTATGCCTAGGGAGATTAGAGTATCGGTCGA”, the binding signal turned out to be 1.12 log2 normalized intensity.

On to “ATCTCACACAGTACTTTGTACATGGGAATAGCCTAGGGAGATTAGAGTATCGGTCGA”, for which the binding signal is 1.8 log2 normalized intensity.

“CAAACGAGACTTTGGACTTTGGACTTGGGAGCCTAGGGAGATTAGAGTATCGGTCGA”: the binding signal was 10.9 log2 normalized intensity.

Consider “CTTATCTACTTTAAGATTTGACCCTTGGCCGCCTAGGGAGATTAGAGTATCGGTCGA”, for which the binding signal is 7.78 log2 normalized intensity.

Take “TTTACTTATCATAAGTCAGCCTGGCTGAAGGCCTAGGGAGATTAGAGTATCGGTCGA”: the binding signal amounted to 1.53 log2 normalized intensity.

As for “AAGGCTGTCACACTGGCCTTTGCCCTCGCTGCCTAGGGAGATTAGAGTATCGGTCGA”, the binding signal worked out at 5.82 log2 normalized intensity.

As for “GGAGCAGAGCGATCAAAGGTCACAGAGACCGCCTAGGGAGATTAGAGTATCGGTCGA”, the binding signal amounted to 6.2 log2 normalized intensity.

Regarding “TTTCTGTCCAGAGTTTAAATGACCTCTGCCGCCTAGGGAGATTAGAGTATCGGTCGA”, the binding signal is 4.72 log2 normalized intensity.

For “ATGTGGGGCGTGTGTTAGACTTTGGACCTGGCCTAGGGAGATTAGAGTATCGGTCGA”, the binding signal stood at 9.77 log2 normalized intensity.

With “TACAGGGAGCTATTCTTTAACCAGAGTCTAGCCTAGGGAGATTAGAGTATCGGTCGA”, the binding signal worked out at -0.822 log2 normalized intensity.

For the sequence “GGCGAGTGTGCAATTAGAGCAAAGGTTACTGCCTAGGGAGATTAGAGTATCGGTCGA”, the binding signal was found to be 3.57 log2 normalized intensity.

As for “ATGTACATGGACTTTGAACCAAGATATGCTGCCTAGGGAGATTAGAGTATCGGTCGA”, the binding signal is 7.68 log2 normalized intensity.

For the sequence “TTTGGAGTTTGACCTGGAGCCAGGGCCTTTGCCTAGGGAGATTAGAGTATCGGTCGA”, the binding signal amounted to 3.92 log2 normalized intensity.

For the sequence “GTCTGTTGACCTTTGGCCAAGGGCAGTGTTGCCTAGGGAGATTAGAGTATCGGTCGA”, the binding signal amounted to 7.73 log2 normalized intensity.

Take “ATCTCCAAACGAGACTTTGGACTTTGGACTGCCTAGGGAGATTAGAGTATCGGTCGA”: the binding signal came out at 11.9 log2 normalized intensity.

Consider “CAATCCCATGACCTTTGTACTAATGATTTGGCCTAGGGAGATTAGAGTATCGGTCGA”, for which the binding signal was 6.73 log2 normalized intensity.

As to “GGTGTGAGAGGGCAAAGGTCACAGCATTAGGCCTAGGGAGATTAGAGTATCGGTCGA”, the binding signal was 7.08 log2 normalized intensity.

Regarding “GTGACCTTTGCTCCAGTTCCCAATAAGTTGGCCTAGGGAGATTAGAGTATCGGTCGA”, the binding signal was 5.13 log2 normalized intensity.

Regarding “TATGTTAATGGCAGAATCAAAGGTCAAAATGCCTAGGGAGATTAGAGTATCGGTCGA”, the binding signal is 5.17 log2 normalized intensity.

Regarding “CCACAACCTACCCTTTGCCCTGGACATATTGCCTAGGGAGATTAGAGTATCGGTCGA”, the binding signal was determined as 3.27 log2 normalized intensity.

Consider “GTTTACTCATGTGGTCCTAAGACTGACCTTGCCTAGGGAGATTAGAGTATCGGTCGA”, for which the binding signal came to 4.61 log2 normalized intensity.

For “CCCTCGGGCCGGGAAACGCCCTCGGCGCGCGCCTAGGGAGATTAGAGTATCGGTCGA”, the binding signal was determined as 1.34 log2 normalized intensity.

On to “CATCTGGGCAAGGTGTCAACCTTCATTCTCGCCTAGGGAGATTAGAGTATCGGTCGA”, for which the binding signal was 0.575 log2 normalized intensity.

As for “GGAGAGAGTTTGGCCCCAGTTCCCATGGACGCCTAGGGAGATTAGAGTATCGGTCGA”, the binding signal is 1.45 log2 normalized intensity.

Take “CAGCTGTCGTGTGAATAGCACTGACCAGCTGCCTAGGGAGATTAGAGTATCGGTCGA”: the binding signal came out at 0.27 log2 normalized intensity.

For the sequence “ACCTGGAACTGAAAGAGACCTTTGACATCAGCCTAGGGAGATTAGAGTATCGGTCGA”, the binding signal was found to be 5.23 log2 normalized intensity.

Turning to “GCAACCTTTGCTCTCCCTCCTCTCTGAGCAGCCTAGGGAGATTAGAGTATCGGTCGA”, the binding signal was determined as 2.28 log2 normalized intensity.

Consider “GATATTTAACCTTTGATCTGTAAGCTCTCTGCCTAGGGAGATTAGAGTATCGGTCGA”, for which the binding signal was 5.39 log2 normalized intensity.

Consider “GTGTCAACATGGACTTTGTTGTTTGCCTCTGCCTAGGGAGATTAGAGTATCGGTCGA”, for which the binding signal was 4.08 log2 normalized intensity.

As for “TGGACTTTGAACCTCTCTTCTTTTTCGTCTGCCTAGGGAGATTAGAGTATCGGTCGA”, the binding signal amounted to 7.42 log2 normalized intensity.

Turning to “GCTTGAGCGAGACAGCGGGTGTTTCTGGGAGCCTAGGGAGATTAGAGTATCGGTCGA”, the binding signal was 0.72 log2 normalized intensity.

Consider “ATGACCTTTGAGCAATAGGAAATGGGAGGGGCCTAGGGAGATTAGAGTATCGGTCGA”, for which the binding signal was 3.35 log2 normalized intensity.

Consider “ACCCTCTCTGGATGCAGGTCGCCGGGAAAAGCCTAGGGAGATTAGAGTATCGGTCGA”, for which the binding signal turned out to be 0.74 log2 normalized intensity.

“ATGGAAGGACCTTGGACTGAAGACTGGAACGCCTAGGGAGATTAGAGTATCGGTCGA”: the binding signal was 3.17 log2 normalized intensity.

For “GTGAGGGAGGAGACTTTGACCTCTGCTAGGGCCTAGGGAGATTAGAGTATCGGTCGA”, the binding signal was 6.12 log2 normalized intensity.
